Our source for the AC50 and outcome values is PubChem BioAssay (EPA / NIEHS).

Active and inactive are the calls of the source. The calls were made as follows: active = hit-call score of the fitted dose curve at least 0.9, where 1 is the maximum; inactive = score below 0.9.

Chain of Transcription factor E2F1 (Homo sapiens) (Q01094 whole entry, looked up): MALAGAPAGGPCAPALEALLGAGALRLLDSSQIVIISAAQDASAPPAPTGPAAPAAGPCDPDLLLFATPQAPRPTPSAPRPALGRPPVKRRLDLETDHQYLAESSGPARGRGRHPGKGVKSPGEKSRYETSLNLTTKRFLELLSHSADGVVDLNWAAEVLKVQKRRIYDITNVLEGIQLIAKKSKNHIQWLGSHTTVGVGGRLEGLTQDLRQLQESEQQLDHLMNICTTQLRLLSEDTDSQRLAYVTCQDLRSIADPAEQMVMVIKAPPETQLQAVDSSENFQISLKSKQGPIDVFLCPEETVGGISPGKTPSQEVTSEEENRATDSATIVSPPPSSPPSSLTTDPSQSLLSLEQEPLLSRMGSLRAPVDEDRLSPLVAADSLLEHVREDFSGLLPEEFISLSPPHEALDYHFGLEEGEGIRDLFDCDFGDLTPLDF

Tested on in the first test: not listed separately
Kind of test: ATG_AP_2_CIS: Attagene CIS-FACTORIAL HepG2 Assay for human Activator Protein 2 (AP-2) (AID 2282932). As to conditions: HepG2 AP-2 cis-reporter, Attagene transcription factor profiling; actives raise or lower the signal. Summed up: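 HepG2 cells were transiently transfected with multiple cis-promoter reporter transcription units and dosed for 24 h. Reporter mRNA was measured by RT-PCR with capillary electrophoresis fluorescence; bidirectional fits relative to DMSO baseline.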
Take `O=C(N[C@@H](Cc1ccccc1)[C@@H](O)C(=O)N1C[C@@H](O)[C@@H](O)C1)c1cc2cc(Cl)ccc2[nH]1`: the AC50 (commonly the concentration giving half of the maximal activity seen) was 155 µM (active).
`CCCCCCCCCCCCCCCC`: the outcome was inactive.
Consider `Cc1ccc(C)c(C)c1`, for which the compound was classed as inactive.
Consider `C=CCOC(=O)c1ccccc1C(=O)OCC=C`, for which the outcome was inactive.
Consider `CCCCCCCCCCC`, for which the compound was called inactive.
With `COc1cc(-c2nc(NC(=O)c3cc4cc(C)cc(C)c4n3CC(=O)O)sc2CCC2CCCCC2)c(OC)cc1Cl`, the AC50 is 10.4 µM (active).
`Cc1cc(NC(=O)C(=O)O)cc(C)c1Oc1ccc(O)c2c1CCC2`: the outcome was inactive.
With `O=C(OCCCCCOC(=O)c1ccccc1)c1ccccc1`, the compound was called inactive.
In the case of `COC(=O)c1ccc(O)cc1`, the compound was classed as inactive.
With `CCCCCCCC=O`, the compound was classed as inactive.
The same measure, in the same setting: under `CCCCC(CC)COC(=O)CC(C(=O)OCC(CC)CCCC)S(=O)(=O)O` (stereo not given) stands “inactive”.
For `C[Si]1(C)O[Si](C)(C)O[Si](C)(C)O[Si](C)(C)O1`, the outcome was inactive.
Take `C=CCc1ccc(O)c(OC)c1`: the compound was classed as inactive.
The same measure, in the same setting: with `NS(=O)(=O)c1cc2c(cc1Cl)NCNS2(=O)=O` the entry was “inactive”.
Turning to `COc1cc(/C=C/C(=O)CC(=O)/C=C/c2ccc(O)c(OC)c2)ccc1O`, the AC50 is 55.5 µM (active).
In the case of `CCOC(=O)CCC(=O)OCC`, the compound was called inactive.
Regarding `CC(CO)OC(C)CO` (stereo not given) (tested in a mixture with another compound), the result was inactive.
Consider `O=C(O)CCCCC(=O)O`, for which the compound was classed as inactive.
Same read-out and setting: with `Cc1cc(=O)[nH]c(=S)[nH]1` the entry was “inactive”; with `Cc1nc(-c2ccc3c(c2)CCN(CCC2CCC(NC(=O)/C=C/c4ccc(F)cc4)CC2)CC3)no1` (stereo not given), “inactive”; with `Oc1ccc2c(c1)OC[C@@H](N1CCC(O)(c3ccc(F)cc3)CC1)[C@H]2O`, “inactive”.
In the case of `NCC1(Cc2noc(=O)[nH]2)CCCCC1`, the compound was called inactive.
The same measure, in the same setting: with `NCCO` the entry was “inactive”.
`CC1=C(/C=C/C(C)=C/C=C/C(C)=C/CO)C(C)(C)CCC1`: the half-maximal activity concentration (AC50) is 164 µM (active).
Regarding `Cc1cccc([N+](=O)[O-])c1C`, the outcome was inactive.
The same measure, in the same setting: with `CCCCCCCCCCCCCO` the entry was “inactive”.
Same read-out and setting: with `Cc1ccc(C(C)C)c(O)c1` the entry was “inactive”; with `Nc1ccc(S(=O)(=O)c2ccc(N)cc2)cc1`, “inactive”; with `Nc1nc(N)c2nc(CNc3ccc(C(=O)N[C@@H](CCC(=O)O)C(=O)O)cc3)cnc2n1`, “inactive”.
As for `CCCCc1ccc2c(n1)[C@@H](c1ccc(OC)cc1C[C@H](C)C(=O)O)[C@H](C(=O)O)[C@H]2c1ccc2c(c1)OCO2`, the compound was called inactive.

Tested on in another test: not listed separately
Kind of test: ATG_BRE_CIS: Attagene CIS-FACTORIAL HepG2 Assay for human Bone Morphogenetic Protein (BMP) Response Element (BRE) (AID 2282933). As to conditions: HepG2 BMP response element reporter, Attagene transcription factor profiling; actives raise or lower the signal. An outline of the steps:
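Endogenous transcription factor activity at a BMP response element was monitored in transfected HepG2 cells 24 h after dosing. Fluorescent RT-PCR products were resolved by capillary electrophoresis, and activity was fitted in both directions versus DMSO.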
`O=C(N[C@@H](Cc1ccccc1)[C@@H](O)C(=O)N1C[C@@H](O)[C@@H](O)C1)c1cc2cc(Cl)ccc2[nH]1`: the compound was called inactive.
On the same count and under the same terms, under `CCCCCCCCCCCCCCCC` stands “inactive”; under `Cc1ccc(C)c(C)c1`, “inactive”; under `C=CCOC(=O)c1ccccc1C(=O)OCC=C`, “inactive”.
For `CCCCCCCCCCC`, the call was inactive.
Take `COc1cc(-c2nc(NC(=O)c3cc4cc(C)cc(C)c4n3CC(=O)O)sc2CCC2CCCCC2)c(OC)cc1Cl`: the half-maximal activity concentration (AC50) was 10.4 µM (active).
Turning to `Cc1cc(NC(=O)C(=O)O)cc(C)c1Oc1ccc(O)c2c1CCC2`, the result was inactive.
As for `O=C(OCCCCCOC(=O)c1ccccc1)c1ccccc1`, the compound was called inactive.
Same read-out and setting: under `COC(=O)c1ccc(O)cc1` stands “inactive”.
As for `CCCCCCCC=O`, the outcome was inactive.
The same measure, in the same setting: with `CCCCC(CC)COC(=O)CC(C(=O)OCC(CC)CCCC)S(=O)(=O)O` (stereo not given) the entry was “inactive”; with `C[Si]1(C)O[Si](C)(C)O[Si](C)(C)O[Si](C)(C)O1`, “inactive”; with `C=CCc1ccc(O)c(OC)c1`, “inactive”.
With `NS(=O)(=O)c1cc2c(cc1Cl)NCNS2(=O)=O`, the call was inactive.
`COc1cc(/C=C/C(=O)CC(=O)/C=C/c2ccc(O)c(OC)c2)ccc1O`: the compound was classed as inactive.
As for `CCOC(=O)CCC(=O)OCC`, the compound was classed as inactive.
On the same count and under the same terms, with `CC(CO)OC(C)CO` (stereo not given) (tested in a mixture with another compound) the entry was “inactive”; with `O=C(O)CCCCC(=O)O`, “inactive”; with `Cc1cc(=O)[nH]c(=S)[nH]1`, “inactive”.
On the same count and under the same terms, with `Cc1nc(-c2ccc3c(c2)CCN(CCC2CCC(NC(=O)/C=C/c4ccc(F)cc4)CC2)CC3)no1` (stereo not given) the entry was “inactive”.
Turning to `Oc1ccc2c(c1)OC[C@@H](N1CCC(O)(c3ccc(F)cc3)CC1)[C@H]2O`, the AC50 is 62.1 µM (active).
With `NCC1(Cc2noc(=O)[nH]2)CCCCC1`, the call was inactive.
As for `NCCO`, the compound was called inactive.
As to `CC1=C(/C=C/C(C)=C/C=C/C(C)=C/CO)C(C)(C)CCC1`, the result was inactive.
With `Cc1cccc([N+](=O)[O-])c1C`, the compound was classed as inactive.
For `CCCCCCCCCCCCCO`, the concentration at half-maximal activity (AC50) is 34.3 µM (active).
Consider `Cc1ccc(C(C)C)c(O)c1`, for which the outcome was inactive.
Turning to `Nc1ccc(S(=O)(=O)c2ccc(N)cc2)cc1`, the call was inactive.
Same read-out and setting: with `Nc1nc(N)c2nc(CNc3ccc(C(=O)N[C@@H](CCC(=O)O)C(=O)O)cc3)cnc2n1` the entry was “inactive”.
Regarding `CCCCc1ccc2c(n1)[C@@H](c1ccc(OC)cc1C[C@H](C)C(=O)O)[C@H](C(=O)O)[C@H]2c1ccc2c(c1)OCO2`, the compound was called inactive.

In another test the target is Transcription factor E2F1 (Homo sapiens) (UniProt Q01094). Kind of test: ATG_E2F_CIS: Attagene CIS-FACTORIAL HepG2 Assay for human E2F Transcription Factor 1 (AID 2282935). As to conditions: HepG2 Attagene cis-reporter, E2F reporter RNA transcripts; actives raise or lower the signal. Summed up:
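HepG2 cells transiently transfected with multiplexed cis-element reporter units, dosed for 24 h. Reporter mRNA measured by RT-PCR, 6-FAM primer-extension labeling, HpaI digestion and capillary electrophoresis; bidirectional fit versus DMSO baseline.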
For `O=C(N[C@@H](Cc1ccccc1)[C@@H](O)C(=O)N1C[C@@H](O)[C@@H](O)C1)c1cc2cc(Cl)ccc2[nH]1`, the result was inactive.
The same measure, in the same setting: with `CCCCCCCCCCCCCCCC` the entry was “inactive”.
Same read-out and setting: under `Cc1ccc(C)c(C)c1` stands “inactive”.
The same measure, in the same setting: with `C=CCOC(=O)c1ccccc1C(=O)OCC=C` the entry was “inactive”; with `CCCCCCCCCCC`, “inactive”.
In the case of `COc1cc(-c2nc(NC(=O)c3cc4cc(C)cc(C)c4n3CC(=O)O)sc2CCC2CCCCC2)c(OC)cc1Cl`, the result was inactive.
Still for that read-out and setting: under `Cc1cc(NC(=O)C(=O)O)cc(C)c1Oc1ccc(O)c2c1CCC2` stands “inactive”; under `O=C(OCCCCCOC(=O)c1ccccc1)c1ccccc1`, “inactive”; under `COC(=O)c1ccc(O)cc1`, “inactive”.
Still for that read-out and setting: under `CCCCCCCC=O` stands “inactive”; under `CCCCC(CC)COC(=O)CC(C(=O)OCC(CC)CCCC)S(=O)(=O)O` (stereo not given), “inactive”.
The same measure, in the same setting: under `C[Si]1(C)O[Si](C)(C)O[Si](C)(C)O[Si](C)(C)O1` stands “inactive”.
On to `C=CCc1ccc(O)c(OC)c1`, for which the result was inactive.
`NS(=O)(=O)c1cc2c(cc1Cl)NCNS2(=O)=O`: the call was inactive.
In the case of `COc1cc(/C=C/C(=O)CC(=O)/C=C/c2ccc(O)c(OC)c2)ccc1O`, the compound was called inactive.
`CCOC(=O)CCC(=O)OCC`: the outcome was inactive.
Same read-out and setting: with `CC(CO)OC(C)CO` (stereo not given) (tested in a mixture with another compound) the entry was “inactive”; with `O=C(O)CCCCC(=O)O`, “inactive”.
On the same count and under the same terms, under `Cc1cc(=O)[nH]c(=S)[nH]1` stands “inactive”.
Same read-out and setting: with `Cc1nc(-c2ccc3c(c2)CCN(CCC2CCC(NC(=O)/C=C/c4ccc(F)cc4)CC2)CC3)no1` (stereo not given) the entry was “inactive”; with `Oc1ccc2c(c1)OC[C@@H](N1CCC(O)(c3ccc(F)cc3)CC1)[C@H]2O`, “inactive”; with `NCC1(Cc2noc(=O)[nH]2)CCCCC1`, “inactive”.
As to `NCCO`, the compound was classed as inactive.
`CC1=C(/C=C/C(C)=C/C=C/C(C)=C/CO)C(C)(C)CCC1`: the call was inactive.
In the case of `Cc1cccc([N+](=O)[O-])c1C`, the outcome was inactive.
Still for that read-out and setting: with `CCCCCCCCCCCCCO` the entry was “inactive”; with `Cc1ccc(C(C)C)c(O)c1`, “inactive”; with `Nc1ccc(S(=O)(=O)c2ccc(N)cc2)cc1`, “inactive”.
As for `Nc1nc(N)c2nc(CNc3ccc(C(=O)N[C@@H](CCC(=O)O)C(=O)O)cc3)cnc2n1`, the compound was called inactive.
Turning to `CCCCc1ccc2c(n1)[C@@H](c1ccc(OC)cc1C[C@H](C)C(=O)O)[C@H](C(=O)O)[C@H]2c1ccc2c(c1)OCO2`, the outcome was inactive.
